# Most compounds without a hit are left out; they make up all but 1.3% or so of the library.
# PGC1a acetyl inh – modulators of PGC1a acetylation. U2OS PGC1a acetylation, AlphaScreen anti-acetyl-lysine; with virally co-expressed GCN5 acetyltransferase. inhibition, % at 15.6 µM. 0.17% of 350,000 active. AID 651687;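 active = every replicate shows inhibition of at least 40%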;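 also: 0% = neutral control wells and 100% = positive control wells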
# Statin myotox sup – suppressors of simvastatin-induced myotoxicity in C2C12 myotubes; ATP luminescence, 48 h; scaled: DMSO 0, geranylgeraniol control 100; AID 602340; 0.78% of 330,000 active; rescue of ATP level, % at 7.49 µM;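 active = mean ATP rescue above about 67%, or every replicate alone reaching that limit, limit read from the data, passing the limit was not always enough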;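 also: myotubes were challenged with 10 µM simvastatin during compound exposure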
# HIF activator – HIF pathway transcriptional activation. AID 1910. 0.32% of 300,000 active. activation, % at 7.5 µM (by protocol). U2OS HRE-luciferase reporter, luminescence; normalized: DMSO 0%, desferrioxamine 100%;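 active = mean activation of at least 10% of the iron chelator positive control signal, with at least half of replicates also reaching 10%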
# Rce1 inh – blocks yeast Ras-converting enzyme | Q03530 | yeast membranes, quenched prenylated peptide cleavage fluorescence | calls only | 0.27% of 290,000 active;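 active = fall in fluorescence gain of 50% or more versus controls, with final raw signal at or below 3038400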;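 also: plate controls were neutral control wells for no effect and wells lacking membranes for full effect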
# Target sequence (Q03530 whole entry, looked up): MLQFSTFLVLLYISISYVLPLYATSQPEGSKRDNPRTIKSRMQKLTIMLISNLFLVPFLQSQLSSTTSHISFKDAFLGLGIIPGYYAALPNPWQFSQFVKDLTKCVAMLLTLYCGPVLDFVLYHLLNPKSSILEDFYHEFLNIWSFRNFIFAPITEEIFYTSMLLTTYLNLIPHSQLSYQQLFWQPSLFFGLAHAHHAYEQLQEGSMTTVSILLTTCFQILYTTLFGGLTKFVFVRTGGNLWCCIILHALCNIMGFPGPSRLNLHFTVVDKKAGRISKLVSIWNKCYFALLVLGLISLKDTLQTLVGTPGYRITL
# AI-2 QS mod – modulators of Vibrio harveyi AI-2 quorum sensing system | Vibrio harveyi JMH597 AI-2 luminescence/OD600 ratio, 9 h; stronger effect = lower value; strain lacks LuxN and CqsS sensors; 0 = neutral-control median | 0.4% of 300,000 active | activity change, % at 7.5 µM | AID 2094; in the data active = activity change below about -75%, passing the limit was not always enough;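 also: luminescence divided by OD600 gain over 9 h not by final OD600 alone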
# The depositor's hits bear a star; i = inactive; · = no result given; + = active, no number.
SMILES,PGC1a acetyl inh,Statin myotox sup,HIF activator,Rce1 inh,AI-2 QS mod
O=C(NC1CCCCC1)[C@H]1[C@H](CO)[C@H]2Cn3c(cccc3=O)[C@@H]1N2CC1CCCCC1,-0.3,·,·,·,·
COc1ccc(C[C@H]2c3cc(O)c(OC)cc3CC[N+]2(C)[O-])cc1O (some centres not stated),-11.0,-6.7,0.2,+,5.0
CN1CCN(C(=O)c2cn(-c3ccccc3)nc2-c2cccs2)CC1,-0.7,·,-0.3,i,14.5
CN(CCS(=O)(=O)c1ccc(Cl)cc1)Cc1cccnc1,-27.7,-5.6,115.8*,i,22.1
Cc1cc(C(=O)Nc2nc(-c3ccccn3)cs2)ccc1[N+](=O)[O-],7.2,·,0.9,i,·
Cc1ccc(S(=O)(=O)Nc2ccc3c(c2)C(=O)N([C@H](C)CO)C[C@H](C)[C@H](CN(C)S(=O)(=O)c2ccc(C)cc2)OCCCC[C@H](C)O3)cc1,8.7,·,·,·,·
O=C(C[C@@H]1CC[C@@H]2[C@H](COC[C@H](O)CN2C(=O)c2ccc(F)cc2)O1)NCc1cccc(F)c1,-0.5,-8.9,·,·,·
CCCC(=O)NC(c1ccc(OC)c(OC)c1)c1cc(Cl)c2cccnc2c1O (configuration not stated),9.3,·,0.3,i,12.6
COc1ccc(S(=O)(=O)Nc2ccc3c(c2)C(=O)N([C@@H](C)CO)C[C@@H](C)[C@@H](CN(C)C(=O)c2ccccc2)OCCCC[C@@H](C)O3)cc1,·,58.0,·,·,·
CC(C)NC(=O)Nc1cccc2c1O[C@H](CN(C)Cc1ccc(-c3ccccc3)cc1)[C@@H](C)CN([C@H](C)CO)C2=O,-20.3,59.4,·,·,·
CCc1ccc(NC(=O)Cn2c(=O)n(CCCC(=O)NCc3ccco3)c(=O)c3ccccc32)cc1,-12.7,·,-1.1,i,13.0
COc1ccc(-c2cc(C3CC3)nc3sc(C#N)c(N)c23)cc1,-6.6,76.8*,0.0,i,30.2
Cc1ccc(S(=O)(=O)N2CCCSCC2)cc1,-26.5,113.9*,-0.3,i,13.7
O=C(COc1ccc2ccc(=O)oc2c1)NCCc1c[nH]c2ccc(F)cc12,-2.8,11.7,-0.2,+,1.7
O=C(NCC1CCCO1)c1cc(-c2ccccc2F)no1 (configuration not stated),-22.7,5.9,13.5*,i,13.3
COc1ccc2c3c([nH]c2c1)[C@H](CO)N(C(=O)CC1CC1)CC31CN(Cc2ccncc2)C1,3.8,·,·,·,·
O=C(CN1CCC(c2nc3ccccc3s2)CC1)NCc1ccccc1,3.2,113.0*,1.4,i,6.6
Cc1cc(NC(=O)c2ccc([N+](=O)[O-])o2)ccc1NC(=O)c1ccco1,·,·,1.7,i,-94.0*
CCCc1sc(N/N=C/c2ccccn2)nc1-c1ccc(Br)cc1,7.8,-165.0,24.7*,i,9.0
CN(C)c1ccnc2sc(C(=O)c3ccc(Br)cc3)c(N)c12,·,·,1.1,i,18.7
CC1(C(=O)N(CC(=O)NC2CCCC2)Cc2ccccc2)CC(=O)N=C2C=CC=CN21 (configuration not stated),·,19.3,-0.2,+,0.6
CN(C)CC(C(=O)c1ccccc1)c1ccccc1 (configuration not stated),138.8*,-21.5,0.6,i,19.4
N#C/C(C(=O)NCc1ccco1)=C1/SC(Cc2ccc(F)cc2)C(=O)N1c1ccccc1 (configuration not stated),-1.1,87.2*,·,i,33.7
C[C@H](CO)N1C[C@H](C)[C@@H](CN(C)Cc2ccccn2)Oc2ncc(C3=CCCCC3)cc2C1=O,-4.2,8.1,·,·,·
CC(Cc1cccs1)NC(=O)c1cccs1 (configuration not stated),-1.0,0.0,1.7,i,16.9
SMILES,PGC1a acetyl inh,Statin myotox sup,HIF activator,Rce1 inh,AI-2 QS mod
CN(C)C(=O)c1ccc(-c2ccccc2[C@@H]2[C@@H](CO)N(C(=O)C3CCCCC3)[C@H]2C#N)cc1,-12.2,·,·,·,·
O=C(O)[C@@H]1[C@@H](CO)[C@@H]2Cn3c(ccc(-c4ccccc4)c3=O)[C@@H]2N1CCc1ccccc1,·,-7.4,·,·,·
C[C@H]1CN([C@@H](C)CO)C(=O)c2cc(NC(=O)Cc3ccccc3)ccc2O[C@@H]1CN(C)S(=O)(=O)c1ccccc1,18.3,15.8,·,·,·
CN1CCN(C(c2ccc(C(F)(F)F)cc2)c2cc(Cl)c3cccnc3c2O)CC1 (configuration not stated),·,·,2.8,i,-85.0*
Cc1ccc2c(c1)nc(NCCO)n2C,-3.0,91.1*,-23.3,i,-8.9
CCS(=O)(=O)N1CCCCN2[C@H](CO)[C@H](c3ccc(C#Cc4ccccc4OC)cc3)[C@@H]2C1,-9.6,·,·,·,·
Cc1ccc(-c2ccc3c(c2)O[C@H](CN(C)C(=O)Nc2ccc(F)cc2)[C@H](C)CN([C@H](C)CO)S3(=O)=O)cc1,6.6,63.7,·,·,·
C[C@@H]1CN([C@H](C)CO)C(=O)c2cccc(NC(=O)CCCCCC(=O)Nc3ccccc3N)c2O[C@H]1CN(C)C(=O)Nc1ccc(C(F)(F)F)cc1,-3.4,·,·,·,·
CCC(C)Sc1ccc([C@@H]2[C@@H]3C(=O)N(C)C(=O)[C@@H]3[C@]3(C(=O)OC)CCCCN23)cc1OC (some centres not stated),-6.0,0.6,-0.3,i,19.1
COc1ccc(-c2cc3ccccc3n2CC(O)CNCCO)cc1 (configuration not stated),-13.6,·,0.1,+,-15.1
CC(=O)C1=C(C)NC(SCc2cccc([N+](=O)[O-])c2)=C(C#N)C1c1ccco1 (configuration not stated),2.2,143.4*,-0.2,i,7.0
O=C(C[C@@H]1CC[C@@H](NS(=O)(=O)c2ccc(F)cc2)[C@H](CO)O1)NCc1ccccc1F,4.2,·,·,·,·
Cc1ccc(CN(C)C[C@@H]2OCc3cn(nn3)CCCC(=O)N([C@@H](C)CO)C[C@H]2C)cc1,1.3,-0.1,·,·,·
CN(C)CC(C)(C)CNC(=S)NCc1ccc2c(c1)OCO2,·,·,0.1,+,6.1
CCCNC(=O)N1CC2(CN(Cc3nccs3)C2)c2c([nH]c3cc(OC)ccc23)[C@@H]1CO,-1.9,·,·,·,·
CCCN(C)C[C@@H]1OCCCC[C@H](C)Oc2ccc(NC(=O)CCC(F)(F)F)cc2C(=O)N([C@@H](C)CO)C[C@@H]1C,-1.2,14.5,·,·,·
COc1cc(OC)cc(C(=O)NNc2nc3cc4c(cc3s2)OCO4)c1,7.0,3.2,0.2,i,-18.2
CCCCC(=O)NC(c1ccc(OC)cc1)c1ccc2cccnc2c1O (configuration not stated),·,21.8,·,·,·
Cc1cc(C)cc(NC(=O)Cn2nnc(C(=O)NCc3ccc(F)cc3)c2N)c1,-10.6,119.6*,-0.7,i,49.3
O=C(N/N=C/c1c(O)ccc2ccccc12)c1cccnc1,26.8,31.7,83.4*,i,6.3
Cc1ccc(C(=O)N/N=C/c2c(O)ccc3ccccc23)cn1,-1.4,-37.8,37.5*,i,-18.6
O=C(/C(=C\c1ccccc1)c1nc2ccccc2[nH]1)c1ccc(Cl)cc1,·,·,3.4,i,30.1

# From PubChem
